# In the supplement of paper PMC6555819:
# What was measured:
# Assay in all cases: PBM binding z-score (relative to random genomic background probes); higher = stronger binding; sequences stand for … in GC…GCGATTGACAGCGTAGAATGAAGG
# [1] = tested on: FXR:RXRa (NR concentration 270 nM, RXRa partner concentration 90 nM)
# Summary of the method: (§1)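 On custom Agilent 4×180K arrays, double-stranded probes with 34-nt variable regions carried direct-repeat seeds, single-nucleotide variants, half-site ablations or random human genomic background. Ligand-free nuclear receptor dimers were applied for 1 h, and binding was read with antibodies against each partner (one per run). Binding z-scores come from regression-normalized fluorescence, with the random background probes as reference.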
# [2] = tested on: LXRa:RXRa (NR concentration 270 nM, RXRa partner concentration 90 nM)
# Summary of the method: as §1
# [3] = tested on: LXRa homodimer (NR concentration 270 nM)
# Summary of the method: as §1
# [4] = tested on: LXRb:RXRa (NR concentration 270 nM, RXRa partner concentration 90 nM)
# Summary of the method: as §1
# [5] = tested on: LXRb homodimer (NR concentration 270 nM)
# Summary of the method: as §1
# [6] = tested on: PPARa:RXRa (NR concentration 270 nM, RXRa partner concentration 90 nM)
# Summary of the method: as §1
# [7] = tested on: PPARg:RXRa (NR concentration 180 nM, RXRa partner concentration 90 nM)
# Summary of the method: as §1
# [8] = tested on: PPARg:RXRa 270nM:90nM, anti-RXR (NR concentration 270 nM, RXRa partner concentration 90 nM)
# Summary of the method: as §1
# [9] = tested on: PPARg:RXRa 30nM:10nM, anti-RXR (NR concentration 30 nM, RXRa partner concentration 10 nM)
# Summary of the method: as §1
# [10] = tested on: PPARg:RXRa 90nM:30nM, anti-RXR (NR concentration 90 nM, RXRa partner concentration 30 nM)
# Summary of the method: as §1
# [11] = tested on: PPARg:RXRa DBDmut IVT, anti-RXR (DBD mutation: RXRa K156A/R161A, NR concentration 270 nM, RXRa partner concentration 90 nM)
# Summary of the method: as §1
# [12] = tested on: PPARg:RXRa IVT, anti-PPARg (NR concentration 270 nM, RXRa partner concentration 90 nM)
# Summary of the method: as §1
# [13] = tested on: PPARg DBDmut:RXRa IVT, anti-PPARg (DBD mutation: PPARg1 K132A/R137A, NR concentration 270 nM, RXRa partner concentration 90 nM)
# Summary of the method: as §1
# [14] = tested on: PPARg DBDmut IVT, anti-PPARg (DBD mutation: PPARg1 K132A/R137A, NR concentration 270 nM)
# Summary of the method: as §1
# [15] = tested on: PPARg homodimer (NR concentration 180 nM)
# Summary of the method: as §1
# [16] = tested on: PXR:RXRa (NR concentration 270 nM, RXRa partner concentration 90 nM)
# Summary of the method: as §1
# [17] = tested on: PXR homodimer (NR concentration 270 nM)
# Summary of the method: as §1
# [18] = tested on: RARa:RXR (NR concentration 270 nM, RXRa partner concentration 90 nM)
# Summary of the method: as §1
# [19] = tested on: RARa homodimer (NR concentration 270 nM)
# Summary of the method: as §1
# [20] = tested on: RARb:RXRa (NR concentration 270 nM, RXRa partner concentration 90 nM)
# Summary of the method: as §1
Sequence,PBM binding z-score [1],PBM binding z-score [2],PBM binding z-score [3],PBM binding z-score [4],PBM binding z-score [5],PBM binding z-score [6],PBM binding z-score [7],PBM binding z-score [8],PBM binding z-score [9],PBM binding z-score [10],PBM binding z-score [11],PBM binding z-score [12],PBM binding z-score [13],PBM binding z-score [14],PBM binding z-score [15],PBM binding z-score [16],PBM binding z-score [17],PBM binding z-score [18],PBM binding z-score [19],PBM binding z-score [20]
CTCGAAAGGTTGTGCTCAGGTGAGTATACCAAAC,0.895,0.617,-0.192,0.714,-0.313,1.04,-0.0653,0.312,-0.567,0.171,-0.27,-0.00807,-0.154,-0.108,0.203,0.645,-0.0824,1.38,0.121,1.2
ACAGACCGGTGATGAAGGTAACTCAGGCTATCAT,-0.208,-0.192,-0.177,-0.283,-0.429,-0.318,0.549,0.0547,-0.0977,-0.129,-0.264,-0.316,0.0593,0.0893,-0.0191,-0.348,-0.142,-0.0159,0.27,-0.139
GTACCAAGGTGATTAGGTCGTTGATGAGTAGGCG,0.478,0.469,0.085,0.0701,-0.428,0.886,0.547,0.741,-0.00723,0.0201,1.26,1.63,0.301,-0.28,1.06,0.265,0.198,0.753,0.341,1.1
GATACAGGGTCAGCTAGAGGCCAGACTATGGAAA,4.52,2.92,-0.325,2.4,0.0441,4.49,4.01,3.55,1.29,2.19,1.46,2.29,-0.0728,0.0438,1.82,2.88,0.12,4.3,0.752,3.97
ACAGACAGGTGATGAAGATAACTCAGGCTATCAT,-0.21,-0.125,-0.283,-0.276,-0.0745,-0.164,0.734,-0.057,0.429,0.0893,-0.0309,0.209,0.00107,0.948,0.0066,-0.435,0.0307,-0.227,0.47,0.0491
CCTTCTGGGCCAAAGGTCATTGATTCCAATGCTC,4.88,5.18,4.15,5,1.15,6.61,11.3,10.2,10.6,11.4,5.17,6.5,0.508,0.533,2.95,5.52,1.51,6.29,0.576,4.44
GCTAGTTGGTCAGTAAAAGGTCACCCACCGGTCG,3.38,4.1,4.23,3.6,0.649,4.11,2.48,4.29,2.04,3.67,0.689,2.81,0.204,-0.0831,5.31,4.84,1.27,5.99,3.9,4.28
